CYP2C19 act: human CYP2C19 activators, primary screen, biochemical, luminescence; 96,000 tested, under 10 active; recombinant CYP2C19, luciferin-H EGE luminescence; stronger effect = higher value; 0 = fully inhibited enzyme, 1 = untreated enzyme; Cytochrome P450 2C19 (Homo sapiens), P33261; AID 1025, 2008; activation factor at 5 µM;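 active = activation factor of at least 2 at 5 µM in the primary screen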
Target sequence (P33261 whole entry, looked up): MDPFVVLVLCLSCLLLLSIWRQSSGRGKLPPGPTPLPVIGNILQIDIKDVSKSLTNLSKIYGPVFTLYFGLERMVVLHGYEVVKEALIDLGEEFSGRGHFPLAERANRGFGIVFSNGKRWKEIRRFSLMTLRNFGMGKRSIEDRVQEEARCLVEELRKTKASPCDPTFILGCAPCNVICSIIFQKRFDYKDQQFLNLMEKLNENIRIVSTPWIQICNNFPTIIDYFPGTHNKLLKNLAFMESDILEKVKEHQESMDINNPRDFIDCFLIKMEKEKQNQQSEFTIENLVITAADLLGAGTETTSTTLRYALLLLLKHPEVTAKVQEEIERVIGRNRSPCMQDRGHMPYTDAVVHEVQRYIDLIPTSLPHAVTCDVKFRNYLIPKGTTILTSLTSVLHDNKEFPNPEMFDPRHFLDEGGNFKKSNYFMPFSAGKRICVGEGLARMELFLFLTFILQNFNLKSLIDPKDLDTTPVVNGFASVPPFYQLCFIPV
CYP2C9 inhib: blockers of cytochrome P450 2C9 activity – biochemical, luminescence, ADME assay, primary screen; CYP2C9 Supersomes, luciferin-H conversion; inhibition, % at 5 µM; 96,000 compounds, 20% hits;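 active = blocking of liver enzyme CYP2C9 beyond about 50% at 5 µM, limit read from the data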
CYP2C9 activ: human CYP2C9 activators, primary screen, biochemical, luminescence; recombinant CYP2C9, luciferin-H conversion; stronger effect = higher value; factor 1 = untreated enzyme, 0 = blocked; 96,000 compounds, 1.4% hits; activation factor at 5 µM; Cytochrome P450 2C9 (Homo sapiens), P11712; AID 1024, 2008;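 active = activation factor of 2 or more for CYP2C9 at a 5 µM dose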
PLAP activator: PLAP enzyme activators, biochemical, luminescence, HTS | purified PLAP enzyme, luminescent substrate read-out; stronger effect = higher value | activation fold at 20 µM | 96,000 compounds, 1.2% hits | AID 696, 2007; in the data active = activation fold above about 2
CYP2C19 inh: blockers of cytochrome P450 2C19 activity – biochemical, luminescence, ADME assay, primary screen; AID 778, 2007; 96,000 compounds, 21% hits; inhibition, % at 5 µM; CYP2C19 Supersomes, luciferin-H EGE luminescence, 30 min; P33261;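 active = CYP2C19 inhibition above a set limit at 5 µM in the primary screen, cut at about 50% in these data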
Each line names hits and unclear results; the compound was inactive in the other large screens. This is a sample that favours compounds with a hit; in the whole collection about 31% have one here.

COc1cccc(C(=O)CSc2nnc(-c3ccco3)n2CC2CCCO2)c1 (centres undefined)	CYP2C19 inh 67
OC(COc1ccc(Br)cc1)CN1CCOCC1 (centres undefined)	none
Cc1ccnc(SCC(=O)N2CCC(C(N)=O)CC2)n1	none
Clc1ccc(Nc2nc(-c3cccnc3)cs2)cc1	CYP2C19 inh 83.2
Cc1nc(NC(=O)c2ccccc2)sc1-c1csc(Nc2ccc(Cl)cc2)n1	none
CC(C)OC(=O)CSc1nnnn1-c1ccc2c(c1)OCCO2	CYP2C19 inh 74.6
COCCn1c(SCC(=O)c2[nH]c(C)c(C(C)=O)c2C)nc2ccccc21	CYP2C9 inhib 78, CYP2C19 inh 95
CCCC(=O)Nc1ccc(NC(=O)c2ccccc2OC)cn1	CYP2C9 activ 3.2, CYP2C19 inh 51.2
CCOC(=O)c1cc2sccc2n1CC(=O)Nc1ccc(OC)cc1OC	CYP2C9 inhib 68, CYP2C19 inh 99
CCc1ccc(NC(=O)c2onc(C)c2Cl)cc1	none
Cc1[nH]n(C(N)=S)c(=O)c1C(c1ccccc1)C(C#N)C#N (centres undefined)	none
CCOC(=O)CNS(=O)(=O)c1ccc(S(=O)(=O)N2CCCC2)cc1	none
C/C(=N\NC(=O)CSCc1ccc(Cl)cc1)c1ccc2c(c1)OCCO2	CYP2C9 inhib 64, CYP2C19 inh 84
Cc1cccc(OCC(=O)Nc2sc3c(c2C#N)CCC3)c1	none
CCCc1cc(-c2n[nH]c(=S)n2C(C)c2ccccc2)cs1 (centres undefined)	CYP2C9 inhib 96.8, CYP2C19 inh 80.7
COc1ccc(CN(C(=O)c2oc3ccccc3c2C)C2CCS(=O)(=O)C2)cc1OC (centres undefined)	CYP2C9 inhib 95.6, CYP2C19 inh 75.2
CN(C)/C=C(/C(=O)c1ccc(Cl)cc1Cl)S(=O)(=O)c1ccccc1	CYP2C9 inhib 63
Cn1nnnc1SCC(=O)N1CCc2ccccc2C1	CYP2C19 inh 70.5
CC1=Nc2ccc(C)cc2N(Cc2ccccc2)C(=O)C1	none
CN1CCN(C(=O)c2ccc(COc3ccc(Cl)cc3Cl)cc2)CC1	none
Cn1nc(C(F)(F)F)c(/C=N/OCc2c(Cl)cccc2Cl)c1Cl	CYP2C9 inhib 80, CYP2C19 inh 52
COc1ccccc1C1N(c2cc(Cl)ccc2OC)C(=O)C2CCCN21 (centres undefined)	none
Cc1ncc(S(=O)(=O)c2ccccc2)c(-c2ccccc2Cl)n1	CYP2C19 inh 61.5
O=C(c1ccc2ccccc2c1)N1CCN(c2ccc([N+](=O)[O-])c(N3CCOCC3)c2)CC1	CYP2C9 inhib 65
CC(=O)Nc1ccc(N(C)S(C)(=O)=O)cc1	none
CC1=C(C(=O)Nc2ccc(C)cc2C)C(c2ccc(C)o2)NC(=O)N1 (centres undefined)	none
Cc1ccc(S(=O)(=O)N(C)CC(=O)NCc2ccncc2)cc1	CYP2C9 inhib 80.4, CYP2C19 inh 90.5
CCOCC(=O)Nc1cccc(C(=O)OCC)c1	none
CCCCC(=O)Nc1cc(OC)c(NC(=O)C2CCCCC2)cc1OC	CYP2C9 inhib 99, CYP2C19 inh 71
COc1ccc(C(=O)Nc2oc(-c3ccccc3)c(-c3ccccc3)c2C#N)cc1OC	CYP2C9 inhib 74
CCOC(=O)c1ccc(NC(=O)CSc2nc(NC(=O)c3ccccc3)c3c(C)c(C)oc3n2)cc1	CYP2C9 inhib 76, CYP2C19 inh 60
CCC(C)NC(=O)C1CCN(S(=O)(=O)N2CCCC2)CC1 (centres undefined)	none
CCOC(=O)N1CCN(C(=O)CN(C2CCCCC2)S(=O)(=O)c2c(C)cc(C)cc2C)CC1	CYP2C9 inhib 63
CCOc1ccc(Cl)cc1S(=O)(=O)N1CCN(c2ccc(F)cc2)CC1	CYP2C9 activ 2.4, CYP2C19 inh 100
COc1ccc(S(=O)(=O)NC(CC(=O)N2CCc3ccccc32)c2ccco2)cc1 (centres undefined)	none
CC(=O)c1c(C(C)=O)c(C)n(Cc2ccccc2)c1C	none
Cc1cc(-c2ccc(Cl)s2)n[nH]1	none
O=C(N/N=C/c1cccs1)c1ccccn1	none
O=C(Nc1cccnc1)c1ccc2c(c1)C(=O)N(Cc1cccnc1)C2=O	none
O=C(CCCc1ccccc1)N1CCc2ccccc21	CYP2C9 inhib 59, CYP2C19 inh 78
COc1ccc(-c2oc(NC(=O)c3ccc(C)cc3)c(C#N)c2-c2ccc(OC)cc2)cc1	CYP2C9 inhib 94, CYP2C19 inh 69
COc1cc(/C=C(/C#N)c2ccccc2)ccc1Oc1ccc([N+](=O)[O-])cn1	CYP2C9 inhib 58.9
O=C(O)Cn1c(-c2cscn2)nc2ccccc21	none
CCOC(=O)C1C2C=CC3(CN(Cc4cccs4)C(=O)C13)O2 (centres undefined)	none
Nn1c(SCc2ccccc2)nnc1-c1ccccn1	none
Clc1ccc2c(c1)CCc1cccnc1C2=C1CCNCC1	none (no result: CYP2C19 act, CYP2C9 inhib, CYP2C9 activ, CYP2C19 inh)
COc1ccc(CNc2oc(COc3ccccc3)nc2C#N)cc1	CYP2C9 inhib 66, CYP2C19 inh 53
O=C(Cn1nc(C(=O)O)c2ccccc2c1=O)NCC1CCCO1 (centres undefined)	none
COc1cc(CNCc2ccccn2)ccc1OCc1ccc(Cl)cc1Cl	CYP2C19 inh 73 (no result: PLAP activator)
COc1cccc(NC(=O)CSCC(=O)O)c1	none
O=C(CNC(=O)c1ccc(Br)o1)NCc1ccc2c(c1)OCO2	none
COc1ccc(NC(=O)CSc2ncccc2C(=O)OC(C)C)cc1OC	CYP2C9 inhib 77, CYP2C19 inh 92
Cc1cc(OCC(=O)NCCCN(C)C)cc(C)c1Br	none
c1ccc(OCCCc2nc(-c3ccccn3)no2)cc1	CYP2C19 inh 80
CSc1ccc(S(=O)(=O)NCCSC(C)(C)C)cc1	CYP2C19 inh 86
CCCc1cc(=O)oc2cc(OCC(=O)OC)cc(OCC(=O)OC)c12	CYP2C9 inhib 61.4
O=C(c1ccc(Br)cc1)N1CCCC1	none
CCOC(=O)c1[nH]c(C)c(C(=O)OCC(=O)N(CC)C2CCS(=O)(=O)C2)c1C (centres undefined)	none
O=C(O)C1CCCCC1C(=O)Nc1nccs1 (centres undefined)	none
CS(=O)(=O)N1CCN(c2ccccc2NC(=O)c2ccc(-c3ccc(Br)cc3)o2)CC1	CYP2C9 inhib 70.9, CYP2C19 inh 56.3
Cc1c(NC(=O)c2ccc(Br)o2)cccc1C(=O)O	none
Cc1cc(N2CCN(C)CC2)nc2ccc(NC(=O)CCC(=O)NCc3ccco3)cc12	none
